Assay results reported in PubChem BioAssay (NCATS).
Values joined by “and” are separate entries in the source; they are usually repeats but may differ in a detail not shown here. Identical values can stand only once. Results filed as inconclusive are left out. Active and inactive are the calls of the source. Calls come from the whole dose curve; as a rule, active = well fitted inhibition curve with a large enough effect; inconclusive = small, poorly fitted or top-dose-only effect; inactive = flat fitted curve, though single readings scatter. Where a SMILES comes first, the peptide text is derived from it. [ ]: non-standard residue; d: D form. pGlu = O=C1CC[C@@H](C(=O)O)N1; Thz = O=C(O)[C@@H]1CSCN1

How the values were obtained:
[1] = system: CRL-7250; assay: Cytotoxic Profiling of Annotated Libraries Using Quantitative High-Throughput Screening (AID 1296008); conditions: Five cell lines viability, CellTiter-Glo ATP luminescence, 48-72 h; max response: stronger effect = lower value; note: potency is the fitted concentration of half-maximal effect
In short: (§1)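 Cytotoxicity was measured as CellTiter-Glo ATP luminescence, read after 10 min at room temperature. Compound treatment of the cells lasted 48 or 72 hr at 37 degrees Celsius in a qHTS format.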

[2] = system: HEK293; assay: as above; conditions: Five cell lines viability, CellTiter-Glo ATP luminescence, 48-72 h; max response: stronger effect = lower value
In short: as §1

[3] = system: HaCat; assay: as above; conditions: Five cell lines viability, CellTiter-Glo ATP luminescence, 48-72 h; max response: stronger effect = lower value
In short: as §1

[4] = system: KB-3-1; assay: as above; conditions: Five cell lines viability, CellTiter-Glo ATP luminescence, 48-72 h; max response: stronger effect = lower value
In short: as §1

[5] = system: NIH3T3; assay: as above; conditions: Five cell lines viability, CellTiter-Glo ATP luminescence, 48-72 h; max response: stronger effect = lower value
In short: as §1

[6] = system: MCC-13; assay: qHTS assay to identify novel small-molecules to repurpose for Merkel cell carcinoma treatment (AID 1296009); conditions: MCC and control cell lines, CellTiter-Glo viability, 72 h; series mostly up to 46 µM
In short: (§2)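 Cell viability measured by CellTiter-Glo following 72 hr compound treatment at 37 degree celsius, with NPC and MIPE libraries tested in 8- and 11-point concentration series.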

[7] = system: HACAT; assay: as above; conditions: MCC and control cell lines, CellTiter-Glo viability, 72 h; at 44.8 µM (top of the series) unless noted
In short: as §2

[8] = system: MCC-26; assay: as above; conditions: MCC and control cell lines, CellTiter-Glo viability, 72 h; series mostly up to 46 µM
In short: as §2

[9] = system: MKL-1; assay: as above; conditions: MCC and control cell lines, CellTiter-Glo viability, 72 h; series mostly up to 46 µM
In short: as §2

[10] = system: HEK293T; assay: as above; conditions: MCC and control cell lines, CellTiter-Glo viability, 72 h; at 44.8 µM (top of the series) unless noted
In short: as §2
% is set by controls: 0 for no effect and ±100 for the full control effect.
Note: nearly all actives have a fitted effect of over 60% in size.

O=c1[nH]c2ccccc2n1CCCN1CCN(C(c2ccccc2)c2ccccc2)CC1
active: Potency [2] 16.8 µM
inactive: max response [1] -27.4% | max response [3] -21.6% | max response [4] 18.6% | max response [5] -21.6% | Potency [6]

COC(=O)[C@H]1[C@H]2C[C@@H]3c4[nH]c5cc(OC)ccc5c4CCN3C[C@H]2C[C@@H](OC(=O)/C=C/c2cc(OC)c(OC)c(OC)c2)[C@@H]1OC
inactive: max response [1] -14.2% | max response [2] -6.09% | outcome [3] | max response [4] -8.17% | outcome [4] | outcome [5] | outcome [7] inactive [at 17.4 µM]

CCC1C(=O)OCC1Cc1cncn1C (configuration not stated)
inactive: outcome [1] | max response [2] 0.743% | max response [3] 0.604% | max response [4] -11.4% | max response [5] -5.1% | Potency [6] | Potency [8] | Potency [9]

CC(C)OC(=O)c1cc(C(=O)OC(C)C)cc([N+](=O)[O-])c1
inactive: outcome [1] | max response [2] 4.1% | outcome [3] | max response [4] 2.68% | max response [5] -2.82% | outcome [7] inactive [at 92 µM] | Potency [6] | Potency [9]

CCNc1nc2c(ncn2[C@H]2C[C@H](O)[C@@H](CO)O2)c(=O)[nH]1
inactive: max response [1] 0.139% | outcome [2] | max response [3] -28.7% | outcome [4] | outcome [5] | outcome [10]

CCCCCCCCCCCCCCCC(=O)OC(C)C
inactive: max response [1] 3.48% | max response [2] -10.5% | max response [3] -20.5% | max response [4] 12.9% | outcome [5] | Potency [6] | Potency [9]

O=C1CC[C@@H](C(=O)N2CSC[C@H]2C(=O)O)N1 ([pGlu]-[Thz]-OH)
inactive: max response [1] -1.65% | max response [2] -11.6% | max response [3] 2.27% | max response [4] -5.47% | outcome [4] | outcome [5]

Cc1ccc2c(n1)Oc1ccc(C(C)C(=O)OCC(=O)N(C)C)cc1C2 (configuration not stated)
inactive: max response [1] 4.34% | outcome [2] | max response [3] 0.244% | max response [4] -21.6% and -9.27% | max response [5] -8.07% and -9.75% | outcome [10] | Potency [6] | Potency [9]

Cc1ccc(C(=O)c2ccc(CC(=O)O)n2C)cc1
inactive: max response [1] -1.54% | max response [2] -2.23% | max response [3] 2.78% | max response [4] -6.96% | max response [5] 0.61% | Potency [6] | Potency [9]

Nc1ccc(O)c(C(=O)O)c1
inactive: outcome [1] | max response [2] -8.37% | outcome [3] | max response [4] 2.58% | outcome [5] | outcome [7] | Potency [6] | Potency [9]

O=C(Nc1ccc2[nH]ncc2c1)C1CCC1
inactive: outcome [1] | max response [2] 0.86% | max response [3] -2.65% | max response [4] -1.12% | max response [5] 4.63%

c1ccc2sc(SSc3nc4ccccc4s3)nc2c1
inactive: max response [1] 1.15% | max response [2] 3.28% | max response [3] -2.36% | max response [4] 18.6% | max response [5] 3.25% | Potency [6] | Potency [8] | Potency [9]

Cc1c(N)c(=O)n(-c2ccccc2)n1C
inactive: max response [1] 4.52% | max response [2] -1.84% | outcome [3] | max response [4] -14.7% | max response [5] -4.09% | outcome [7] | Potency [6] | Potency [9]

CC1(C)[C@@H](O)CC[C@]2(C)[C@H]3C(=O)C=C4[C@@H]5C[C@@](C)(C(=O)O)CC[C@]5(C)CC[C@@]4(C)[C@]3(C)CC[C@@H]12
inactive: max response [1] 1.85% | outcome [2] | max response [3] -15.3% | max response [4] 9.23% and -7.89% | outcome [4] | max response [5] -0.299% | outcome [10]

O=C(O)CC1CC(c2ccccc2)=NO1 (configuration not stated)
inactive: max response [1] -3.03% | max response [2] 0.396% | max response [3] -1.53% | outcome [4] | max response [5] -6.76%

CC1(C)[C@@H](O[C@H]2O[C@H](C(=O)O)[C@@H](O)[C@H](O)[C@H]2O[C@@H]2O[C@H](C(=O)O)[C@@H](O)[C@H](O)[C@H]2O)CC[C@]2(C)[C@H]3C(=O)C=C4[C@@H]5C[C@@](C)(C(=O)O)CC[C@]5(C)CC[C@@]4(C)[C@]3(C)CC[C@@H]12
inactive: max response [1] -24.4% | max response [2] -5.35% | max response [3] -32.3% | max response [4] 5.21% | outcome [4]

CCNC(=O)[C@H]1O[C@@H](n2cnc3c(N)nc(NCCc4ccc(CCC(=O)O)cc4)nc32)[C@H](O)[C@@H]1O
inactive: max response [1] 3.23% | outcome [2] | max response [3] 2.46% | max response [4] 2.49% | max response [5] -6.33% | outcome [10]

C=CCCCCCCCCC(=O)O
inactive: max response [1] 3.74% | outcome [2] | max response [3] 0.628% | max response [4] 1.18% | max response [5] 0.287% | outcome [10] | Potency [6] | Potency [8] | Potency [9]

C[C@H](O)[C@H](O)[C@H]1CNc2nc(N)[nH]c(=O)c2N1
inactive: outcome [1] | outcome [2] | max response [3] 1.87% | max response [4] 14% | outcome [4] | outcome [5] | outcome [10]

N=C(N)N
inactive: max response [1] -5.46% | outcome [2] | outcome [3] | max response [4] -12.6% | outcome [5] | outcome [7] | outcome [10] | Potency [6] | Potency [8] | Potency [9]

CC(C(=O)O)c1ccc2c(c1)[nH]c1ccc(Cl)cc12 (configuration not stated)
inactive: max response [1] 2.04% | outcome [1] | max response [2] -1.79% | outcome [2] | max response [3] 1.94% | outcome [3] | max response [4] 2.49% and 1.67% | max response [5] 1.25% and 0.838% | outcome [7] | outcome [10] | Potency [6] | Potency [8] | Potency [9]

O=C(O)Cc1ccc(-c2ccccc2)cc1
inactive: max response [1] -1.48% | max response [2] -6.63% | max response [3] -10.6% | max response [4] -5.98% | max response [5] -5.58% | Potency [6] | Potency [9]

CC(=O)SCC(CC(=O)c1ccc(C)cc1)C(=O)O (configuration not stated)
inactive: max response [1] 2.17% | outcome [2] | max response [3] -9.14% | outcome [4] | max response [5] -1.54% | outcome [10] | Potency [6] | Potency [9]

Nc1cc(-c2ccncc2)c[nH]c1=O
inactive: outcome [1] | max response [2] 1.99% | max response [3] 3.01% | max response [4] 4.08% | max response [5] -0.0001% | Potency [6] | Potency [9]

Cc1c(Nc2ncccc2C(=O)O)cccc1C(F)(F)F
inactive: max response [1] -2.3% | max response [2] -18.7% | max response [3] 1.65% | max response [4] -9.8% | max response [5] -21.5% | Potency [6] | Potency [9]

NCCO
inactive: max response [1] -2.34% | max response [2] 4.02% | outcome [3] | max response [4] -25.6% | max response [5] -0.614% | outcome [7] inactive [at 92 µM] | Potency [6] | Potency [8] | Potency [9]

CN(C)CCn1nnnc1SCC1=C(C(=O)O)N2C(=O)[C@@H](NC(=O)Cc3csc(N)n3)[C@H]2SC1
inactive: max response [1] -7.23% | max response [2] -4.49% | outcome [3] | max response [4] -1.99% | outcome [5] | outcome [7] | Potency [6] | Potency [8] | Potency [9]

C#CC1(O)CC[C@H]2[C@@H]3CCC4=CCCC[C@@H]4[C@H]3CC[C@@]21C (some centres not stated)
inactive: max response [1] -8.11% | outcome [2] | outcome [3] | max response [4] -2.21% | max response [5] -0.384% | outcome [7] | outcome [10] | Potency [8]

CCOc1ccc2nc(S(N)(=O)=O)sc2c1
inactive: max response [1] -14% | max response [2] -2.22% | max response [3] -4.97% | max response [4] 8.76% | outcome [5] | Potency [6] | Potency [9]

O=[N+]([O-])c1ccc(CNc2nc(NCc3cccc(C(F)(F)F)c3)nc3nc[nH]c23)cc1
inactive: max response [1] -5.54% | max response [2] -22% | max response [3] 0.807% | outcome [4] | outcome [5]

CN1CCN(c2cc3c(nn2)Oc2ccccc2N3C)CC1
inactive: max response [1] -2.91% | outcome [2] | outcome [3] | max response [4] -19.4% | max response [5] -0.755% | outcome [7] inactive [at 17.4 µM] | outcome [10] inactive [at 17.4 µM] | Potency [6] | Potency [8] | Potency [9]

CN(CCCOc1ccc(Cc2ccccc2)cc1)CCC(=O)O
inactive: max response [1] 2.73% | max response [2] -4.43% | max response [3] -16.1% | max response [4] 7.31% | outcome [5]

CCCCCCCCCCCC(=O)[O][Sn]([CH2]CCC)([CH2]CCC)[O]C(=O)CCCCCCCCCCC
inactive: max response [1] -26.6% | max response [2] -9.3% | outcome [3] | max response [4] -5.63% | max response [5] 4.84% | outcome [7] | Potency [6] | Potency [8] | Potency [9]

O=C(Nc1ccc(C(=O)O)c(O)c1)c1ccccc1
inactive: outcome [1] | outcome [2] | outcome [3] | max response [4] -1.99% | max response [5] -1.76% | outcome [7] | outcome [10] | Potency [6] | Potency [9]

Nc1c(CC(=O)O)cccc1C(=O)c1ccc(Br)cc1
inactive: max response [1] 4.53% | max response [2] 2.21% | outcome [3] | max response [4] 0.539% | max response [5] 2.91% | outcome [7] | Potency [6] | Potency [9]

O=C(O)[C@H](CC(=O)N1C[C@H]2CCCC[C@H]2C1)Cc1ccccc1
inactive: max response [1] -6.27% | max response [2] -22.3% | max response [3] -9.54% | max response [4] -7.55% and -0.116% | max response [5] 3.24%
